Hits are enriched below; roughly 19% of the tested compounds scored in any of these assays.
SARS PLP yeast: SARS-CoV PLP inhibition in yeast. Potency, µM (doses to about 32.9 µM), for the others: at the highest dose activity, positive = growth rescue, usual class: activators. hit rate 0.19% among 330,000. S. cerevisiae expressing SARS-CoV PLpro, growth rescue; calls by dose curve; further: potency means the concentration at half of the fitted maximal effect; 0% is about no effect; nearly all actives have a fitted effect of over 55% in size
Cycloheximide cs: counter-screen hit for Shiga toxin inhibitors, cycloheximide. cell reporter, cycloheximide protein synthesis inhibition counterscreen. max response, %. hit rate 12% among 300,000. AID 2314; in the data active means max response mostly above about 13%, no sharp cut-off; inactive means mostly below about 14%; further: read at 38.3 µM for the half of the compounds with a filed dose; 0% is about no effect
Pf growth 48h: inhibits P. falciparum growth in the first generation, 48 h | P. falciparum luciferase growth in erythrocytes, 48 h | Potency, µM (titrated, usually from 28.7 µM), without a hit: at the highest dose activity change, negative = inhibition, actives largely listed as inhibitors | hit rate 5.9% among 310,000; further: potency means the concentration at half of the fitted maximal effect; on the % scale 0 is the no-effect control and ±100 the full control effect
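Luciferase-expressing parasites in RBCs, 2% Hct / 0.1% parasitemia final; RPMI 1640 + 0.5% Albumax; 37 C, 5% CO2, one generation; luminescence read-out, lower signal = inhibition.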
Pf growth 96h: inhibits malaria parasite growth, 96 h. P. falciparum luciferase reporter growth, 96 h. Potency, µM (top dose mostly 28.7 µM), without a hit: top-dose activity change, negative = inhibition, actives largely listed as inhibitors. hit rate 6.9% among 320,000. AID 504834; further: potency means the concentration at half of the fitted maximal effect; on the % scale 0 is the no-effect control and ±100 the full control effect
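Parasite growth measured via integrated firefly luciferase reporter in P. falciparum. Infected erythrocytes at 2% hematocrit, 0.05% parasitemia final were treated 96 hours at 37 C under 5% CO2, and luminescence was read.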
Shiga toxin inh: blocks Shiga toxin action in Vero cells; hit rate 9.2% among 290,000; Vero cells, Shiga toxin protein synthesis inhibition reporter; inhibition, % at 38.7 µM; AID 2315; in the data active means inhibition mostly above about 28%, no sharp cut-off; inactive means mostly below about 43%; further: 0% is about no effect
AMA1-RON2 inh: disrupts binding of P. falciparum AMA1 to RON2. AlphaScreen AMA1-biotinylated RON2 peptide binding. Potency, µM (highest dose often 58.2 µM), for the others: at the top dose activity change, negative = inhibition, actives largely listed as inhibitors. hit rate 0.2% among 360,000. AID 720542;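 further: potency means the concentration at half of the fitted maximal effect; 0% = vehicle wells and -100% = peptide control; nearly all actives have a fitted effect of over 45% in size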
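AMA1 (3D7) with his tag at 25 nM final met compounds first, then biotinylated RON2 peptide at 25 nM; detection used donor plus acceptor beads, 10 µg/mL apiece, read by AlphaScreen after 30 min at room temperature.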
* = called active by the depositor; ? = inconclusive; · = no result shown; [ ] = another dose, or the depositor's remark. Unless noted, the call rests on the fitted dose curve; in most records, active means well fitted curve in the direction sought with a large enough effect; inconclusive means small, poorly fitted or top-dose-only effect, or another doubt; inactive means no such curve, though single readings can be large; an effect the other way counts as inactive or inconclusive.

SMILES | SARS PLP yeast | Cycloheximide cs | Pf growth 48h | Pf growth 96h | Shiga toxin inh | AMA1-RON2 inh
CCOc1ccc2cc(C3CC(c4ccco4)=NN3S(C)(=O)=O)c(=O)[nH]c2c1 (stereo not drawn) | 0.9% | 9.0 | -7.3% | -12.9% | 21.4 | 20.0%
Cc1ccccc1CN1CCC(Oc2ccc(C(=O)N3CCCC3)cc2)CC1 | -0.5% | -3.8 | ? | 74.2% | -9.7 | 2.0%
O=C(Nc1ccc2c(c1)OCCO2)N1CCN(c2ccc(F)cc2)CC1 | 3.2% | 38.2* | -7.7% | 5.9% | 34.9* | -9.7%
CCCCOc1ccccc1C1NC(=O)NC(C)=C1C(=O)OCc1ccco1 (stereo not drawn) | -0.4% | 5.0 | 9.28µM* | ? | 9.1 | -0.7%
Cc1ccc(C(=O)Nc2ccc(N3CCCC3)cc2)c(C)c1 | -2.8% | 14.8* | ? | ? | 40.6 | -14.4%
OCCC1CN(Cc2c(F)cccc2Cl)CCN1C1CCCCC1 (stereo not drawn) | -0.9% | -2.1 | -0.9% | ? | -12.4 | 5.5%
O=C(O)c1ccc(NS(=O)(=O)/C=C/c2ccccc2)cc1 | 4.5% | 1.0 | ? | · | 11.8 | -0.3%
CCn1nc(C)c(CN2CCC(n3nccc3NC(=O)Cc3ccccc3)CC2)c1C | -6.5% | 0.5 | -9.9% | 11.7µM* | -14.0 | 0.4%
CC1(c2cccs2)CC(c2cccs2)=C(C#N)C(=O)N1 (stereo not drawn) | -8.4% | 11.1 | -5.9% | -40.5% | -7.3 | 0.0%
CC1(C)CC(=O)C2=C(C1)c1c(ccc3ccccc13)NC2c1ccc(OCC(=O)O)cc1 (stereo not drawn) | 12.6% | 6.0 | 10.4µM* | -29.4% | -4.0 | 1.2%
CCC(=O)NC(c1ccco1)c1cc(Cl)c2ccccc2c1O (stereo not drawn) | -0.8% | · | 3.2% | ? | · | ·
CN(C)c1ccnc(NCc2ccccc2)c1C#N | -4.1% | 30.1* | 9.5% | · | 55.1* | -18.6%
COC(=O)[C@@]1(Cc2ccccc2)[C@H]2c3cc(C(=O)N4CCCC4)n(Cc4ccsc4Br)c3C[C@H]2CN1C(=O)c1ccccc1 | -15.6% | -1.1 | ? | 3.29µM* | -6.0 | ·
O=C(C1CCCN(S(=O)(=O)c2cccc3nonc23)C1)N1CCC(Cc2ccccc2)CC1 (stereo not drawn) | · | -2.9 | ? | 3.4% | -13.1 | -3.6%
Cc1ccc(Cn2c(N3CCCCCC3)nc3c2c(=O)[nH]c(=O)n3C)cc1 | 0.1% | 1.5 | 4.15µM* | · | -11.4 | -0.1%
CCOC(=O)c1cnc(-n2[nH]c(C)cc2=O)[nH]c1=O | 23.7% | 6.7 | -3.1% | ? | 1.6 | 1.58µM*
C#CCOCCOCCOCCNc1nc(N2CCN(C(=O)[C@H](Cc3cc4ccccc4[nH]3)n3cc([C@@H](N)CC(C)C)nn3)CC2)nc(N2CCN(C(=O)[C@H](Cc3cc4ccccc4[nH]3)n3cc([C@@H](N)CC(C)C)nn3)CC2)n1 | -2.6% | 1.0 | 2.62µM* | 4.15µM* | 20.5 | -24.4%
NC[C@@H]1O[C@@H](O[C@H]2[C@H](O)[C@H](O[C@@H]3O[C@H](CO)[C@@H](O)[C@H](N)[C@@H]3O)[C@@H](N)C[C@H]2N)[C@H](N)C[C@@H]1O | · | · | -8.3%[12.8 µM] | 11.0%[12.8 µM] | · | ·
COCCNC(=S)N1CCC2CC1c1c(Cl)cccc12 (stereo not drawn) | · | · | · | · | · | -7.1%
CCc1c(C)c2ccc(OC(C)C(=O)NC(Cc3c[nH]c4ccc(O)cc34)C(=O)O)c(C)c2oc1=O (stereo not drawn) | 3.0% | -0.7 | -5.8% | 33.3% | -3.4 | -0.8%
O=C(NCc1ccc2c(c1)OCO2)C1CCCN1C(=O)Nc1ccc(Cl)cc1 (stereo not drawn) | -0.7% | -8.6 | 2.2% | 23.3% | -4.1 | 5.8%
CC1=C(C(=O)N2CCOCC2)CC(CC(=O)NCCCN(C)C)C(=O)N1CCC1=CCCCC1 (stereo not drawn) | · | · | · | · | · | 2.2%
CCc1c(C)sc(NC(=O)c2cc(C)no2)c1C#N | -8.9% | 1.2 | · | ? | 13.1 | -3.0%
COC(=O)CSc1nc2ncccc2[nH]1 | -3.0% | -1.1 | 8.3% | · | -1.4 | -5.5%
COC(=O)C1=CN(c2ccc(F)cc2)C(N)=C(C#N)C1c1ccc(-c2ccccc2)cc1 (stereo not drawn) | · | · | · | · | · | 43.8%
SMILES | SARS PLP yeast | Cycloheximide cs | Pf growth 48h | Pf growth 96h | Shiga toxin inh | AMA1-RON2 inh
CCOC(=O)NN=C1c2ccccc2-c2ccccc21 | 2.3% | -1.0 | 25.5% | 10.4µM* | 11.1 | 4.8%
COc1cc(OC)c(OC)cc1/C=N/N(C)c1ccccc1 | -5.1% | 17.1 | · | -98.3% | 33.3 | 31.6µM*
CC1CCc2nc(/C(C#N)=C/c3ccncc3)sc2C1 (stereo not drawn) | 2.0% | 38.2* | ? | 0.0% | 96.3* | -7.8%
Nc1nc2ccc(Cl)cc2cc1C(=O)NC1CC1 | · | · | · | · | · | -10.0%
CC(=O)c1ccc(C(=O)N2CCCC(CNC(=O)c3ccccc3Cl)C2)cc1 (stereo not drawn) | -0.2% | 15.5* | 6.5% | -8.7% | 19.1 | -15.1%
Cc1c(OCC(=O)N[C@H](C(=O)O)c2ccccc2)ccc2c3c(c(=O)oc12)CCCC3 | 1.3% | -1.3 | 29.6% | 71.8% | 1.2 | 9.1%

Compound activity deposited in PubChem by National Center for Advancing Translational Sciences (NCATS).
